# In PubChem BioAssay (NCATS):
# Results filed as inconclusive are left out. Entries that show only a call come without a potency. A number with no mark means an inactive call. Active and inactive are the calls of the source. Calls come from the whole dose curve; as a rule, active = well fitted inhibition curve with a large enough effect; inconclusive = small, poorly fitted or top-dose-only effect; inactive = flat fitted curve, though single readings scatter. Where a SMILES comes first, the peptide text is derived from it.
# Molecular target: Calcium and integrin-binding protein 1 (Homo sapiens) (UniProt Q99828)
# Sequence (Q99828 whole entry, looked up): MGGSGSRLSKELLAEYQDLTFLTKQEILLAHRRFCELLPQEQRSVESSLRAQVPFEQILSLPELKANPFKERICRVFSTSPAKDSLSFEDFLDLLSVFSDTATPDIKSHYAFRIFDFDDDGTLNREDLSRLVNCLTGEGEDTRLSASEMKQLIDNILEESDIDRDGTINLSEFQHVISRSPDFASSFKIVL
# Assay: Primary qHTS for Identification of Calcium Integrin Binding Protein 1 (CIB1) Competitor (AID 1508620);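 note: GST tagged CIB1 binding a fluorescein labelled alphaIIb integrin peptide tracer; top concentration of the series differs between compounds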
# Conditions: CIB1-GST / FITC-alphaIIb peptide fluorescence polarization; series mostly up to 57.7 µM
# Method in brief: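 CIB1-GST (1 uM final) and compound incubated 15 min at room temperature before adding FITC-alphaIIb peptide tracer (100 nM final). Competition for binding read by fluorescence polarization (ex 480, em 540) after another 15 min at room temperature.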
row,SMILES,Potency
1,CC(=O)O[C@H]1C[C@@H](O)C(C)(C)C2C[C@@H](OC(C)=O)[C@]3(C)C(CC[C@@]4(C)[C@H](c5ccoc5)OC(=O)[C@H]5O[C@]543)[C@]21C (stereo partly specified),inactive
2,CC1CC(=O)C2=C(O1)OC1(C)CCC3C(C)(C)C4OC4C(=O)C3(C)C1C2 (stereo unspecified),inactive
3,COc1cc(CO)cc(OC)c1O[C@@H]1O[C@H](CO)[C@@H](O)[C@H](O)[C@H]1O,inactive
4,CC(=O)NC(Cc1ccccc1)C(=O)NC(C(=O)O)C(C)C (stereo not drawn) (Ac-Phe-Val-OH; configuration not given here),inactive
5,CC1=CC23[C@H](C=C(C(=O)O)[C@@H]2COC(=O)[C@]3(O)CO)[C@@H]1C (stereo partly specified),inactive
6,CCC(C)/C=C(C)/C=C/C1=CC2=C(Cl)C(=O)C(C)(OC(C)=O)C(=O)C2=CN1C(CC(=O)O)C(=O)O (stereo unspecified),inactive
7,C=C[C@H]1[C@H](O[C@@H]2O[C@H](CO)[C@@H](O)[C@H](O)[C@H]2O)OC=C(C(=O)OC)[C@H]1CC=O,inactive
8,C[C@@H]1O[C@@H](O[C@H]2[C@@H]3C=CO[C@@H](O[C@@H]4O[C@H](CO)[C@@H](O)[C@H](O)[C@H]4O)[C@@H]3[C@@]3(CO)O[C@@H]23)[C@H](O)[C@H](O)[C@H]1OC(=O)/C=C/c1ccc(O)cc1,inactive
9,COc1c2ccoc2nc2c(OC)c(O[C@@H]3O[C@@H](C)[C@H](O)[C@@H](O[C@@H]4O[C@H](CO)[C@@H](O)[C@H](O)[C@H]4O)[C@H]3OC(C)=O)ccc12,inactive

# Test system: not listed separately
# Assay: Primary qHTS for inhibitors of nuclear receptor binding SET domain protein 2 (NSD2) in an isogenic RCH-ACV NSD2 p.E1099K mutant (9B) (AID 1645876); note: nearly all actives have a fitted effect of over 70% in size
# Conditions: RCH-ACV (leukaemia line) NSD2 E1099K (9B) viability, CellTiter-Glo, 72 h; series mostly up to 44.9 µM
SMILES,Potency,"activity change, negative = viability loss"
O=C(OCc1ccccc1O[C@@H]1O[C@H](CO)[C@@H](O)[C@H](O)[C@H]1O)C1(O)C=CCCC1O (stereo partly specified),inactive,
CC1(CO)CCCC2(C)C3COC(=O)C3=CC(O)C12 (stereo unspecified),inactive,
CC(=C\C(C)O)/C=C(\C)C(=O)CC1CC(CC(N)=O)CC(=O)O1 (stereo unspecified),inactive,
CC[C@H]1OC(=O)[C@H](C)C(=O)[C@H](C)[C@@H](OC2O[C@H](C)C[C@H](N(C)C)[C@H]2O)[C@@H](C)C[C@@H](C)C(=O)/C=C/[C@]1(C)O (stereo partly specified),inactive,
CC1=CC(=O)CC(C)(C)[C@@]1(O)/C=C/C(C)O[C@@H]1O[C@H](CO)[C@@H](O)[C@H](O)[C@H]1O (stereo partly specified),inactive,
CC(=O)OC12CC(C)C(O)C1/C=C(/COC1OC(CO)C(O)C(O)C1O)CCC1C(/C=C(\C)C2=O)C1(C)C (stereo unspecified),inactive,
CCC(C)C(=O)O[C@H]1C[C@](C)(O)[C@]23OC(C)(C)[C@H](C[C@H](OC(=O)c4ccccc4)[C@]2(COC(C)=O)[C@H]1OC(=O)C(C)CC)[C@H]3OC(C)=O (stereo partly specified),inactive,
COc1cc(C2CC(=O)Nc3c2cc(Br)c2ccccc32)cc(OC)c1OC (stereo unspecified),inactive,
CCC1OC(=O)C(C)CC(C)C(=O)/C(C)=C/C(C)C(=O)/C=C/C1(C)O (stereo unspecified),inactive,
CCN(CCN(C)C)C(=O)CNCc1cc(C(N)=O)ccn1,inactive,
O=C(O)/C=C/c1ccc(O[C@@H]2O[C@H](CO)[C@@H](O)[C@H](O)[C@H]2O)cc1,inactive,
COC(=O)C1=COC(OC2OC(CO)C(O)C(O)C2O)C2C(COC(=O)/C=C/c3ccc(O)cc3)C(O)C(O)C12 (stereo unspecified),inactive,
COc1cc(-c2ccc(O)cc2)c(OC)c(O)c1C1=CC(=O)OC1CC(=O)O (stereo unspecified),inactive,
CC(CC12CCCN1C(=O)C1CCCN1C2=O)OC(N)=O (stereo unspecified),inactive,
CC1=C2CC(C)(C)CC2C(O)C2=C(C1)C(=O)OC2O (stereo unspecified),inactive,
COc1cc2c(cc1OC)N1C(=O)C[C@@]34C=CC[N@+]5([O-])CC[C@H]2[C@H](CC3)[C@@]145,inactive,
C=C1CCC2C(C)(C)CC(O)CC2(C)C1CCC(C)CC(=O)O (stereo unspecified),inactive,
CC1(C)OC(=O)C=C[C@@]2(C)C1CC(=O)[C@]1(C)C2CC[C@@]2(C)[C@H](c3ccoc3)OC(=O)[C@H]3O[C@]321 (stereo partly specified),inactive,
CC(=O)OCC1OC(O[C@H]2CC[C@@]3(C)C(CC[C@]4(C)C3CC=C3[C@@H]5CC(C)(C)CC[C@]5(C(=O)O)CC[C@]34C)[C@]2(C)CO)C(O)C(O)C1OC1OC(C)C(O)C(OC2OCC(O)C(O)C2O)C1O (stereo partly specified),,-15.5% [at 9.23 µM]
O=C(OCC1OC(Oc2ccc(O)cc2COC(=O)C2(O)C(O)CCC(=O)C2OC(=O)C2C=CCC2)C(OC(=O)C2C=CCC2)C(O)C1O)C1C=CCC1 (stereo unspecified),inactive,
CSCC1OC(n2cnc3c(=O)[nH]cnc32)C(O)C1O (stereo unspecified),inactive,
C=C(C(=O)O)[C@@H]1CC[C@@]2(C)CCC[C@@](C)(O)[C@@H]2C1,inactive,
